Experimental data published in the supplement of paper PMC10503962.

System: Trichuris muris adult worms
Assay: mean motility score (Paragon pixel variance) of adult worms (arbitrary units); higher = more motile worms, i.e. less anthelmintic effect; extreme values may be limits of the assay
Conditions: 100 µM; 24 h
Outline: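 Motility score was obtained through Paragon pixel-variance analysis and averaged across replicate wells. To generate it, single adult Trichuris muris worms taken from infected NOD SCID mice were kept for 24 h at 37°C and 5% CO2 in 96-well plates, each well holding 100 μL RPMI-1640 plus antibiotics and drug at 100 μM (1% v/v DMSO). The plates were then recorded on an automated phenotyping platform (200 frames, 100 ms apart).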

Compared with Cc1ccc(-c2ncc(Cl)cc2-c2ccc(S(C)(=O)=O)cc2)cn1 [etoricoxib], Cc1ccc(-c2cc(C(F)(F)F)nn2-c2ccc(S(N)(=O)=O)cc2)cc1 [celecoxib] is lower in mean motility score: 3660 for the first, 0 for the second.

Going from CC(=O)Oc1cccc2c1C(=O)c1c(OC(C)=O)cc(C(=O)O)cc1C2=O [diacerein] to CCCCNc1cc(C(=O)O)cc(S(N)(=O)=O)c1Oc1ccccc1 [bumetanide], the mean motility score rises from 0 to 4880.

Compared with Cc1c(C)c2c(c(C)c1O)CC[C@@](C)(CCC[C@H](C)CCC[C@H](C)CCCC(C)C)O2 [vitamin E], C/C(=C\C(=O)OCCCCCCCCC(=O)O)C[C@@H]1OC[C@H](C[C@@H]2O[C@H]2[C@@H](C)[C@H](C)O)[C@@H](O)[C@H]1O [mupirocin] is lower in mean motility score: 2950 for the first, 2520 for the second.

Going from c1cnc(N2CCN(Cc3ccc4c(c3)OCO4)CC2)nc1 [piribedil] to CN1CCN(CCCN2c3ccccc3Sc3ccc(C(F)(F)F)cc32)CC1.Cl.Cl [trifluoperazine dihydrochloride], the mean motility score falls from 1950 to 0.

Compared with CCCCc1oc2ccccc2c1C(=O)c1cc(I)c(OCCN(CC)CC)c(I)c1 [amiodarone], O=c1oc2ccccc2c(O)c1Cc1c(O)c2ccccc2oc1=O [dicumarol] is lower in mean motility score: 2080 for the first, 0 for the second.

First: O=C(O)c1ccc2ccccc2c1O.OCc1cc(C(O)CNCCCCCCOCCCCc2ccccc2)ccc1O (stereo not drawn) [salmeterol xinafoate]
Second: N=C(NCCCCCCNC(=N)NC(=N)Nc1ccc(Cl)cc1)NC(=N)Nc1ccc(Cl)cc1 [chlorhexidine]
The mean motility score of the first is lower: 0 for the first, 320 for the second.

Compared with NCCNCCNCCN [trientine], CCCCCCCCCCCCCCCCOP(=O)([O-])OCC[N+](C)(C)C [miltefosine] is higher in mean motility score: 2070 for the first, 2810 for the second.

Compared with NC(=O)OCC(COC(N)=O)c1ccccc1 [felbamate], CCN(Cc1ccncc1)C(=O)C(CO)c1ccccc1 (stereo not drawn) [tropicamide] is lower in mean motility score: 5470 for the first, 2030 for the second.

Compared with C/C=C(/C(=C/C)c1ccc(O)cc1)c1ccc(O)cc1 [dienestrol], CN(C)CCC=C1c2ccccc2CCc2ccccc21.Cl [amitriptyline hydrochloride] is lower in mean motility score: 3590 for the first, 0 for the second.

Going from C=CC[C@@H]1/C=C(\C)C[C@H](C)C[C@H](OC)[C@H]2O[C@@](O)(C(=O)C(=O)N3CCCC[C@H]3C(=O)O[C@H](/C(C)=C/[C@@H]3CC[C@@H](O)[C@H](OC)C3)[C@H](C)[C@@H](O)CC1=O)[C@H](C)C[C@@H]2OC [tacrolimus] to C[C@]12C=CC(=O)C=C1CC[C@@H]1[C@@H]2[C@@H](O)C[C@@]2(C)[C@H]1CC[C@]2(O)C(=O)CO [prednisolone], the mean motility score rises from 0 to 659.

First: CN(C/C=C/C#CC(C)(C)C)Cc1cccc2ccccc12 [terbinafine]
Second: O=c1ccc2ccccc2o1 [coumarin]
The mean motility score of the first is higher: 4560 for the first, 3690 for the second.

Compared with C[C@](N)(Cc1ccc(O)c(O)c1)C(=O)O [methyldopa], N[C@@H](Cc1c[nH]c2ccc(O)cc12)C(=O)O [oxitriptan] is lower in mean motility score: 4060 for the first, 3310 for the second.

Compared with CS(=O)(=O)c1cccc(C[C@H](NC(=O)c2c(Cl)cc3c(c2Cl)CCN(C(=O)c2ccc4ccoc4c2)C3)C(=O)O)c1 [lifitegrast], CN(Cc1cnc2nc(N)nc(N)c2n1)c1ccc(C(=O)N[C@@H](CCC(=O)O)C(=O)O)cc1 [methotrexate] is higher in mean motility score: 3490 for the first, 3700 for the second.

First: COc1ccc2[nH]cc(CCNC(C)=O)c2c1 [melatonin]
Second: Cc1[nH]c(/C=C2\C(=O)Nc3ccccc32)c(C)c1CCC(=O)O [orantinib]
The mean motility score of the first is higher: 4410 for the first, 3560 for the second.

Compared with O=C(O)COC(=O)Cc1ccccc1Nc1c(Cl)cccc1Cl [aceclofenac], OC(CCCN1CCCCC1)(c1ccccc1)c1ccccc1 [diphenidol] is higher in mean motility score: 972 for the first, 1940 for the second.

First: CC(=O)Nc1c(I)c(NC(C)=O)c(I)c(C(=O)O)c1I [diatrizoic acid]
Second: COc1ccc(Cl)cc1C(=O)NCCc1ccc(S(=O)(=O)NC(=O)NC2CCCCC2)cc1 [glyburide]
The mean motility score of the first is lower: 1110 for the first, 2300 for the second.

Going from CN1CCCC(n2nc(Cc3ccc(Cl)cc3)c3ccccc3c2=O)CC1.Cl (stereo not drawn) [azelastine hydrochloride] to C#C[C@]1(O)CC[C@H]2[C@@H]3CCc4cc(O)ccc4[C@H]3CC[C@@]21C [ethinyl estradiol], the mean motility score rises from 396 to 3320.

Going from CN(C)C(=N)N=C(N)N.Cl [metformin hydrochloride] to CCCc1cc(C(N)=S)ccn1 [protionamide], the mean motility score falls from 4240 to 2460.

First: Cc1nnc(NS(=O)(=O)c2ccc(N)cc2)s1 [sulfamethizole]
Second: Clc1cc(Cl)c(OCC#CI)cc1Cl [haloprogin]
The mean motility score of the first is higher: 3570 for the first, 2180 for the second.
